# Rango complex inh: qHTS Assay for Inhibitors of Rango (Ran-regulated importin-beta cargo) - Importin beta complex formation | Rango CFP/YFP FRET sensor + importin beta, 45 min | Potency, µM (titrated, usually from 92.2 µM), inactives show at the highest dose inhibition of complex formation | actives 0.031% (n = 340,000) | Importin subunit beta-1 (Homo sapiens), Q14974; calls by dose curve;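 further: 0% = DMSO wells and 100% = buffer wells lacking importin beta; nearly all actives have a fitted effect of over 15% in size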
#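 FRET biosensor (snurportin 1 IBB flanked by EYFP and cerulean), 50 nM, with compound 5 min, then 0.125 microM importin beta in PBS, 1 mM DTT, 0.02% Tween-20, 0.1% BSA. CFP/YFP ratio read after 45 min at room temperature; pre-read flags interference.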
# Tb PFK inh: qHTS Assay to Find Inhibitors of T. brucei phosphofructokinase; ATP-dependent 6-phosphofructokinase (Trypanosoma brucei brucei), O15648; T. brucei PFK, ADP-Glo luminescence; Potency, µM (titrated, usually from 57.5 µM), for inactives: at the top dose activity, negative = inhibition, actives largely listed as inhibitors; actives 0.17% (n = 330,000);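 further: 0% = uninhibited 1x PFK enzyme wells and -100% = no-enzyme wells; nearly all actives have a fitted effect of over 60% in size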
# Target sequence (O15648 whole entry, looked up): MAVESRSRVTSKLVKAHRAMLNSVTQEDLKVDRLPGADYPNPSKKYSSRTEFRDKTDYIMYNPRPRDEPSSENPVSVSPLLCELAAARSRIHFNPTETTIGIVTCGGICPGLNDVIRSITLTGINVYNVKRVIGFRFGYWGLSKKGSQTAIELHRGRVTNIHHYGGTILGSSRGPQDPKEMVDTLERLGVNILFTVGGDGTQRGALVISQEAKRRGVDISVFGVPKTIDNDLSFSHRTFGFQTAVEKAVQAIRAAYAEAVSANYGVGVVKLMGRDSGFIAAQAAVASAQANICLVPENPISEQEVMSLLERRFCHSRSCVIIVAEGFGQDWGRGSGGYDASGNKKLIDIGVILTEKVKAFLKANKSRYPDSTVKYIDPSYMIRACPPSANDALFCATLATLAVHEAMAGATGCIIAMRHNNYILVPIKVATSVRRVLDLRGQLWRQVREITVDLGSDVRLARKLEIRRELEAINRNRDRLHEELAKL
#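 In TEA buffer at pH 8.0 with 5 mM MgCl2, enzyme (1.25 nM) converted F6P (0.5 mM) and ATP (0.1 mM) for 45 min at room temperature. ADP product was read by luciferase luminescence.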
# ELG1 repair inh: qHTS screen for small molecules that inhibit ELG1-dependent DNA repair in human embryonic kidney (HEK293T) cells expressing luciferase-tagged ELG1. HEK293T ELG1-luciferase reporter, luminescence, 16 h; DNA damage induced by 5-fluorouridine. AID 504467, 2011. Potency, µM (titrated, usually from 46.1 µM), for inactives: top-dose activity change, negative = inhibition, usual class: inhibitors. actives 2.3% (n = 330,000); further: on the % scale 0 is the no-effect control and ±100 the full control effect; nearly all actives have a fitted effect of over 55% in size
#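 HEK293T cells expressing luciferase-tagged ELG1 (2,000/well) received 5-Fluorouridine plus compound or DMSO for 16 hr at 37 °C. Luciferase was read by ONE-Glo luminescence after 30 min at room temperature.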
# PKM2 activator: qHTS Assay for Activators of Human Muscle isoform 2 Pyruvate Kinase | Pyruvate kinase PKM (Homo sapiens), P14618 | Potency, µM (doses to about 57.5 µM), for inactives: at the top dose activation, most hits filed as activators | actives 0.34% (n = 260,000) | purified PKM2, Kinase-Glo ATP luminescence, activation; response scale: 0% is enzyme alone, no compound; further: on the % scale 0 is the no-effect control and ±100 the full control effect; nearly all actives have a fitted effect of over 55% in size
#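 Purified hPK-M2 (>95% pure) converted ADP (0.1 mM final) to ATP with 0.5 mM PEP in 50 mM imidazole pH7.2, KCl, MgCl2, Tween 20, BSA; 1 h at room temperature. ATP detected by Kinase-Glo luminescence.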
# PGK inhibitor: qHTS Assay to Find Inhibitors of Phosphoglycerate Kinase; PGK/GAPDH coupled, Kinase-Glo luminescence, 60 min; Potency, µM (highest dose often 57.5 µM), for inactives: at the top dose activity change, negative = inhibition, hits mostly inhibitors; actives 0.043% (n = 380,000); further: on the % scale 0 is the no-effect control and ±100 the full control effect; nearly all actives have a fitted effect of over 60% in size
#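 Recombinant glycosomal PGK reaction used 1,3-bisphosphoglycerate generated in-well by GAPDH (100nM final) in 100mM TEA pH 7.6, 5mM MgCl2, 0.01% Tween-20. After 60 minutes at room temperature, ATP was read by Kinase-Glo Plus luminescence end-point.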
# Rango release inh: qHTS Assay for Inhibitors of RanGTP induced Rango (Ran-regulated importin-beta cargo) - Importin beta complex dissociation; Biochemical FRET Rango-importin beta, RanGTP-induced dissociation; Potency, µM (titrated, usually from 46.1 µM), for inactives: at the highest dose activity change, negative = inhibition; actives 0.071% (n = 340,000); AID 540253, 2011; calls by dose curve; further: % of control where 0% means no effect; nearly all actives have a fitted effect of over 45% in size
#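 Rango FRET biosensor (snurportin-1 IBB flanked by N-terminal EYFP and C-terminal CFP10) at 0.1 uM, with 0.25 uM importin beta in PBS, 1mM DTT, 0.02% Tween-20, 0.1% BSA. 0.6 uM Ran, 2mM GTP and 0.2 uM RCC1 were then added for 45 min at room temperature. Inhibition read as loss of FRET rise.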
# * = called active by the depositor; i = inactive; ? = inconclusive; · = no result shown; [ ] = dose if it differs, or a comment. An excerpt weighted towards active compounds, which were near 2.4% of everything screened. Unless noted, the call rests on the fitted dose curve; in most records, active means well fitted curve in the direction sought with a large enough effect; inconclusive means small, poorly fitted or top-dose-only effect, or another doubt; inactive means no such curve, though single readings can be large; an effect the other way counts as inactive or inconclusive. Potency means the concentration at half of the fitted maximal effect.
SMILES,Rango complex inh,Tb PFK inh,ELG1 repair inh,PKM2 activator,PGK inhibitor,Rango release inh
CC(=O)Nc1ccc(Nc2nc(C)c([N+](=O)[O-])c(N(C)c3ccccc3)n2)cc1,1.6%,-2.9%,20.6µM*,-1.3%,i,-0.1%
O=C(Nc1ccc(N2CCCCC2)c(S(=O)(=O)Nc2ccccc2Cl)c1)c1cccnc1,-1.7%,-2.1%,18.3µM*,·,i,0.4%
COc1ccc(NC(=O)CN(C)CC(=O)Nc2sc3c(c2C(N)=O)CCC3)cc1,-4.2%,-3.6%,20.6µM*,·,-3.3%,-14.7%
Cc1c(N=C2C=C(Br)C(=O)C(Br)=C2)c(=O)n(-c2ccccc2)n1C,-0.5%,-7.4%,?,8.3%,1.8%,19.9%
COc1ccc(-c2cc(-c3ccc(C)cc3)nc3c2COc2ccccc2-3)cc1,·,·,·,·,5.2%,·
COc1cc2c(cc1OC)C(C(=O)N1CCN(c3ccccc3)CC1)C(c1cccs1)N(C)C2=O (stereo not given),-5.9%,4.6%,18.4µM*,-4.5%,i,-17.2%
Cc1noc(/C=C/c2ccccc2F)c1S(=O)(=O)N1CCC(C(=O)N2CCOc3ccccc32)CC1,·,·,·,·,-5.9%,·
CCc1ccc(/C=N/NC(=O)c2cc(C3CC3)nc3ccc(Br)cc23)s1,-1.0%,-0.5%,7.31µM*,0.9%,-1.5%,8.1%
Cc1ccc(/C=C/C(=O)N2CCN(c3ncccn3)CC2)o1,0.0%,-26.3%,8.1%,19.1%,-1.5%,-16.9%
Cc1ccccc1NC(=O)Cn1nnc2ccccc21,6.0%,-0.3%,6.0%,-3.3%,1.3%,10.2%
COc1ccc(-c2csc3ncnc(N4CCN(c5ccccc5O)CC4)c23)cc1,-0.6%,1.4%,?,3.5%,10.7%,0.6%
CCc1ccc(S(=O)(=O)c2nnn(-c3ccc(F)cc3)c2N)cc1,·,·,·,·,-1.6%,·
O=C(/C=C/c1ccc(Cl)cc1)N1CCN(c2ccc([N+](=O)[O-])c(N3CCOCC3)c2)CC1,0.2%,0.0%,18.4µM*,-9.8%,0.3%,-4.8%
CCCn1c(N)c(C(=O)CSc2nnc(Cc3cccs3)n2C2CC2)c(=O)n(C)c1=O,-0.7%,0.0%,11.2µM*,·,-7.5%,6.6%
CCOc1ccc2nc(NC(=O)C3CCCN(S(=O)(=O)c4cccc5nonc45)C3)sc2c1 (stereo not given),1.1%,3.6%,23.1µM*,4.9%,·,0.6%
OCC#CCSc1nnc(-c2cccc3ccccc23)o1,0.0%,-0.7%,?,·,-9.4%,4.4%
COc1ccc(-c2noc(Cn3c(=O)c4ccccc4n(CC(=O)Nc4cccc(C(F)(F)F)c4)c3=O)n2)cc1,·,·,·,·,i,·
Cc1c(C)n(Cc2ccccc2)c2ncnc(NCCO)c12,2.0%,-8.1%,-2.2%,·,2.0%,-6.8%
O=C(Nc1ccc(F)cc1)c1ccc(Br)c(S(=O)(=O)N2CCOCC2)c1,-2.7%,-1.6%,14.6µM*,·,12.4%,-6.0%
COC(=O)c1c(NC(=O)Cc2cccs2)sc(C(=O)N2CCCCC2)c1C,5.1%,-1.5%,25.9µM*,-2.1%,·,-3.3%
CCOC(=O)N1CCC(Nc2c(N3CCN(c4cccc(C(F)(F)F)c4)CC3)c(=O)c2=O)CC1,2.7%,-2.4%,18.4µM*,17.4%,-7.2%,-12.8%
COc1ccc(CCC(=O)OCc2csc(CC(=O)Nc3ccccc3C)n2)cc1,1.6%,-8.1%,19.8%,-1.0%,i,3.6%
N#Cc1c(-c2cccs2)nc(SCc2ccc(Cl)cc2)[nH]c1=O,-2.2%,-1.7%,5.2%,31.6µM*,-8.1%,-0.8%
COc1ccccc1N1CCN(C(=O)CSc2nc3ccccc3nc2Cc2ccc(F)cc2)CC1,·,·,·,·,-2.2%,·
Cc1cc(/C=C(\C#N)C(=O)NCc2ccccc2)cc(C)c1O,?,2.0%,-1.8%,·,-4.1%,6.51µM*
SMILES,Rango complex inh,Tb PFK inh,ELG1 repair inh,PKM2 activator,PGK inhibitor,Rango release inh
O=c1cc(-c2ccccc2Cl)oc2cccc(O)c12,-1.9%,-4.1%,23.0%,0.3%,-9.6%,1.7%
CCOC(=O)N1CCC(n2c(SCC(=O)OCc3ccccc3)nc3ccsc3c2=O)CC1,7.2%,-1.4%,23.1µM*,-1.8%,7.0%,12.9%
COc1ccc(OC)c(C2=Nn3c(nnc3-c3ccncc3)SC2)c1,-0.1%,·,·,·,-1.7%,19.5%
O=C1CN(S(=O)(=O)c2ccccc2)CCN1S(=O)(=O)c1ccccc1,-0.6%,3.0%,4.3%,4.47µM*,-3.1%,-5.3%
CCOc1cc(/C=N\Nc2ncc(F)c(N3CCOCC3)n2)ccc1Oc1nc(Cl)ncc1F,-0.7%,0.0%,23.1µM*,-1.5%,-11.2%,0.5%
CN(C(=O)c1cccs1)c1ccc(OCC(=O)N2CCC(C(N)=O)CC2)cc1,-0.2%,-1.4%,14.6µM*,-2.5%,-4.0%,13.4%
COc1ccc(OC)c(/C=N/NC(=O)c2cc(-c3ccc(C)o3)nc3ccccc23)c1,?,-5.7%,?,7.94µM*,-8.0%,?
Cc1oc(S(=O)(=O)N2CCOCC2)cc1C(=O)Nc1ccc(F)cc1,-1.5%,-3.1%,23.1µM*,-1.3%,-0.2%,-15.6%
CC1CCC(NC(=O)C(NS(=O)(=O)c2ccc(Br)cc2)C(C)C)CC1 (stereo not given),·,·,·,·,i,·
CCCC[C@@H]1C[C@H]1C(NS(=O)(=O)c1cccc2cccnc12)c1ccc(-c2ccccc2)cc1 (stereo not given in full),·,·,·,2.7%,·,·
